Unmarked numbers belong to inactive results.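 Rule for the calls: active = MAPPIT score above the 99th percentile of random reference set scores in the same batch; inactive = at or below it.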
Experiments:
Assay in all cases: MAPPIT interaction score (arbitrary units); higher = stronger binary interaction signal, active = hit call of the paper
CG5662 = conditions: MAPPIT configuration: N-N; pair source set: screen_2
CG5883 = conditions: MAPPIT configuration: N-N; pair source set: RRS
CG6683 = conditions: MAPPIT configuration: N-N; pair source set: Lit-BS-16
CG8654 = conditions: MAPPIT configuration: N-N; pair source set: DPIM
vih = conditions: MAPPIT configuration: N-N; pair source set: Curagen_low_conf
CG6933 = conditions: MAPPIT configuration: N-N; pair source set: Lit-BS-16
CG6712 = conditions: MAPPIT configuration: N-N; pair source set: DPIM
CG5708 = conditions: MAPPIT configuration: N-C; pair source set: screen_4
Polr3F = conditions: MAPPIT configuration: N-C; pair source set: screen_3
hale = conditions: MAPPIT configuration: N-N; pair source set: screen_1
pasi2 = conditions: MAPPIT configuration: N-N; pair source set: Lit-BS-16
CG5174 = conditions: MAPPIT configuration: N-N; pair source set: Curagen_high_conf
CG6664 = conditions: MAPPIT configuration: N-N; pair source set: DPIM
CG5854 = conditions: MAPPIT configuration: N-N; pair source set: Curagen_high_conf
Zip88E = conditions: MAPPIT configuration: N-N; pair source set: Lit-BS-16
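Note: HEK293T cells with Epo stimulation, STAT-responsive firefly luciferase reporter, fold induction versus unstimulated cells divided by the larger fold induction of two negative controls lacking either bait or prey.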

B1: CG9393 (protein)
chain: MEMQLGAMLYVYKGEYGLPSIDFECLRALCLLRFTRCPMDVQTSSNPLRSGAGKLPYLQIGNQKFAGYRQIKRVLDLEGYPIDAHLSTKQKHLSTAYANWVFTNLHAYYHYFLFGEPHNFDTTTRGLYAKRTPFPFNFYYPSSYQREACDVVQVMAGFDVNDKLDKHEGDYLVVNAKKVVNLLSRKLGRKVWFFGDTYSEFDAIVYSYLAIIFKIALPNNPLQNHIKGCQNLVNFINRITKDIFRIEGYSSVKLTKTPSGTEASLTASERKFLDSELNTKIVAGVGAVLAMGAFAAWRGIYNQLTTRSSTDYDGIDYEDDEMEEGLD
CG5662
  MAPPIT interaction score: 4.82 (active)

B2: mRpL39 (protein)
chain: MSAATKLHKTSWCALRQLQQYRTKANFSGSSASLAKRNDLFNQEQRRQRDAVGRIDKIEVRYLGLPEDVTLVMNGNISTPFNCAQHLSEGHCKRSALALIDGSVPWDMHRPLQESCTLQLLNFHVSEPHVVNKAFWRTCSFMLGAALNRAFKPEANLQLHSFPGPNIKSGSFVHDIVLQTQNWEPGKEEMRALSAEMVKLAAQDLRIERLDVQQDLAQEMFKDSKYKSEQLPSISQQTNGRVTLYRLGDHIDISRGPMVASTSFLGKCVISAAHKVAEEGPSGAFYRIQGVALPSGFQLNHVAFGVLEERSKKPSPARLPNEPFEEQQQLQLS
CG5883
  MAPPIT interaction score: -0.604

B3: Fer1HCH (protein)
chain: MVKLIASLLLLAVVAQAYGDFKCSLAVPEITKDWVDMKDACIKGMRNQIQEEINASYQYLAMGAYFSRDTVNRPGFAEHFFKAAKEEREHGSKLVEYLSMRGQLTEGVSDLINVPTVAKQEWTDGAAALSDALDLEIKVTKSIRKLIQTCENKPYNHYHLVDYLTGVYLEEQLHGQRELAGKLTTLKKMMDTNGELGEFLFDKTL
CG6683
  MAPPIT interaction score: -0.52
CG8654
  MAPPIT interaction score: 0.0556
vih
  MAPPIT interaction score: -0.155

B4: frj (protein)
chain: MSIDDVIYVICLLGCIGAGSYVKKIADEGQRKLVSTGLGVLVVVIVSGLHSLHCFVSLALGTAAVLLVHPSKGHLVTFAVMFGYLVFFRIFDFYFGIPGHTNMIQMILTLKVSGIAFEKTAAWKRLQAHDEQKKNDQRDVHQESPIEITDYDVELQSLSAAEILHYSFNYIGVLTGPYYRYRTYRDYFEMPFKTYAPTVEATLEKLKYAVFYCALYLATNYMWPLDYALSDEFFNDRSFVYRLLYVWPTFFTFRARIYTGLTLSECVCTMAGFGAYPDESDPNNGEGPRKRYQHLKRDADKHTYNFTTIVNTRVLEVERCWTFREGMKHWNVCVQYWLAVNVYKLFPSKKYRTGATLLCSAYWHGFRPGHYFCIMGAPFYVSLEDMWDKLVRKSATGTSRRVIDVIFWIFKWFAFSYLGEAFLLSSFGNIWRFYSSVYHIGYISWAAMTALGFYLTSQRKAAERRKKRAAEKAAGGDGIAAAIEKEKAQ
CG6933
  MAPPIT interaction score: 0.0283

B5: Vha55 (protein)
chain: MNAQQAQREHVLAVSRDFISQPRLTYKTVSGVNGPLVILDEVKFPKFAEIVQLRLADGTVRSGQVLEVSGSKAVVQVFEGTSGIDAKNTLCEFTGDILRTPVSEDMLGRVFNGSGKPIDKGPPILAEDFLDIQGQPINPWSRIYPEEMIQTGISAIDVMNSIARGQKIPIFSAAGLPHNEIAAQICRQAGLVKLPGKSVLDDHTDNFAIVFAAMGVNMETARFFKQDFEENGSMENVCLFLNLANDPTIERIITPRLALTAAEFLAYQCEKHVLVILTDMSSYAEALREVSAAREEVPGRRGFPGYMYTDLATIYERAGRVEGRNGSITQIPILTMPNDDITHPIPDLTGYITEGQIYVDRQLHNRQIYPPVNVLPSLSRLMKSAIGEGMTRKDHSDVSNQLYACYAIGKDVQAMKAVVGEEALTPDDLLYLEFLTKFEKNFISQGNYENRTVFESLDIGWQLLRIFPKEMLKRIPASILAEFYPRDSRH
CG6712
  MAPPIT interaction score: -0.225

B6: H2.0 (protein)
chain: MLLHESAASMEQSMPENLSTHMYGECEVNPTLAKCPDPVNVDHELPTKESCASTTIVSTSPTSATSTTKVKLSFSVDRLLGSEPEESHRQSSSSPSTKSCCDGSILACCSFPHCFSQANAESRRFGHATLPPTFTPTSSHTYPFVGLDKLFPGPYMDYKSVLRPTPIRAAEHAAPTYPTLATNALLRFHQHQKQQHQQHHHHQHHPKHLHQQHKPPPHNSTTASALLAPLHSLTSLQLTQQQQRFLGKTPQQLLDIAPTSPAAAAAATSQNGAHGHGGGNGQGNASAGSNGKRKRSWSRAVFSNLQRKGLEIQFQQQKYITKPDRRKLAARLNLTDAQVKVWFQNRRMKWRHTRENLKSGQEKQPSAVPESGGVFKTSTPSGDGTPQEALDYSSDSCSSVDLSEQADEDDNIEINVVE
CG5708
  MAPPIT interaction score: 2.81
Polr3F
  MAPPIT interaction score: 2.33
hale
  MAPPIT interaction score: 0.405
pasi2
  MAPPIT interaction score: 2.43

B7: rad50 (protein)
chain: MSSIESLSIQGIRSFGTYADDLQSIKFSSPVTLILGENGCGKTTVVECLKYALTGECPPGSDRGKSFVHDPKIFGLNEVLAQIKMQVRDRRGAQVSICRTMKVSKKRNKMSFETMDSTINFLTGAGQSKREKQDSLSGRSVDIDVAISDFMGVSKAIINNVLFCHQEDSSWPLDESKKLKEKFDAIFGITEYNKALDKIIKLRKEAMEELKIKEANIKHVAYLKQEMEVKTLNLQKAQRKCDAIKAQCSECEEEMKPIEARLVEIRNVEFEIGKYQAQKVEMDTKHKNCKDQISTLTLKIKKPFRGTLDELDQEISNFDQRMLEMRQKRTEVEGDLSQIKRSSVAEQEKLGTQDRKHCLAKQRHQSELACRAQLLKRVKEFCRELHIPIDCDLVEQPEKMGEVLRDIEAMIITKHCEITEIVEQNEKADRSRQVKIDELRIELTKSEQSVTAQEKQRESSKRESETLGVEIKKIETSMQDLKKLEKEINEVNELYESATKNIDQQAIKDAIARKKASIAENQIQFKKLDEQLTFLGSMAKLVAECSLKQKELDKKNQEVHRVRSRHSDHFGKLFKEPITCNYRRSMQVVYEKLRREIQELNEKANTQKLKEQSYEIKRKNLISDISRMEKELKDSEELIYQKCRSTPYDDLLERSKTTISKLQFDHGALKSSEALYKKYIQKMDEEPSCPLCHHNMTSDEACDLTSELTDEIQKLPDNITRAEKALKAEQIKYENLLQLKPTILKVKELKDSLPQKKEELKKVEELLGDSVSEYETLIALIGEPTHNMELANSMMGDMSLLDEALKDSARLTKDLDLQKGQLPASYDSSVSMDDLQAEKSKVSKELETERKELESAQNAVQQQMDALNRLREKKNSLKDRQIHLREGLQSLPQLKERLEKLNSFLTTVASEISELKAKIQPLKLNLRAAIEEKERLKKSESEKLAQLNSKYNSYKSTDHDIQRLNKEAEDYAKLDLRNEIKKLDEIIMASKDKLRKLEAEISLKTDELETIKTECSNQQTVERDLKDNRELKQLEDKEAKLRESCQVLDKQLGNLDFHSVSKEKVNLTKQRDKATVRKGELLGQLGEIHSQVNKLQREIDEPRFKESLKNFRKANYEIEVTRLCIEDLGQYRLALEWALIQFHSEKMEMINRLIREYWRKIYRGNDIDYIQVKTDEVSSDASADRRKTYNYRVVQSKNYSEIEMRGRCSAGQRVLASLIIRLALAETFSSNCGVLALDEPTTNLDRANINSLCEALNCIVEERQSQSNFMLIIITHDENFVSSLGKITSYHRVFRNEECKSVIRRVEAGPSKKALIDQ
CG5174
  MAPPIT interaction score: 0.0423

B8: Inx7 (protein)
chain: MLNTFSSVRQYLKFDLTRVVIDNIVFKLHYRWTFVILLVATLLITSRQYIGEHIQCLSDGVVSPVINTFCFFTPTFTVVRDQNQTAYRPGSEPPGIGAFDPEKDTIKRHAYYQWVPFVLFFQALCFYIPHALWKSWEGGRIKALVFGLRMVGLTRYLKNDSLRIGKLNIPSMAEAEERVKDIRRTMIDRMRLNQSWGAHLVFAEVLNLINLLLQITWTNRFLGGQFLTLGPHALKNRWSDELSVLDLVFPKITKCKFHKFGDSGSIQMHDALCVMALNIMNEKIYIILWFWYAFLLIVTVLGLLWRILTLCFYRNVTFTRWSLYWAKPGQLDENELLAVIDKCNFSNWMFLFFLRSNLSEFLFKKVIYHLASEFPNPDHDNDVNAYREAPPTPAKNRYPELSGLDTIDSPLLHLRRNGSPSAGGAQGPSTSDMAKLPV
CG6933
  MAPPIT interaction score: -0.387

B9: Cbp80 (protein)
chain: MSRRRAHDTEDEGYDHRRNKRRRVSENQEIEDRLESLILRVGERSTSSVESNLEGLVSVLEADLGTFRLKILRILSDCAVRMPEKCTVYTTLVGLLNAKNYKFGGEFVDHMVKTFKESLKMCRWDAARYSLRFLADLVNCHVISATSLLQLLDTMIDVSNEDTVPQVRRDWFVFAVLSTLPWVGRDLYEKKESALESLLLRIEVYLNKRSKKHHNALRVWSSDAPHPQEEYLDCLWAQIRKLRQDNWAEKHIPRPYLVFDSILCEALQHNLPTIVPPPHHDNFEYPMPWVVYRMFDYTDCPDGPNLPGAHSIERFLIEEHLHHIIETYHHERKDCAAQLLSFPYKHKIPLEYCIVEVVFAELFHMPTPRYLDICYGSILIELCKLQPATLPQVLAQATEILFMRIDSMNTSCFDRFVNWFSYHLSNFKFTWSWDEWDSCLLLDGEHPRPKFIQEVLQKCLRLSYHQRITEMMPTTYAKLIPLTPVPNYKYANEEAANLPGTTVAHQLVVAIRQKCTPEEVVNILKDIPNSGYSGEEMSDGSFNALKIDVFVQTLLNLGSKSFSHSFAAISKFHSVFRALAETEEAQICILHNIFELWSSHQQMMVVLIDKLLKLQIVDCSAVATWIFSKEMTGEFTKLYLWEILHLTIKKMNKHVIKLNTELSEAKEKLAKADSSSSDSEDDSSHKRKKPITHADKPSEEVVERMEEKLEAANVNQKRLFLIVFQRFIMILSEHLLRSDTDGRDPDTDWYRWTIGRLQQVFLMHHEQVQKYSSTLETLLFTSDLDTHILEVFQQFVALRA
CG6664
  MAPPIT interaction score: -0.12

B10: pip (protein)
chain: MSLNAERSYKMKLRDVENAFKYRRIPYPKRSVELIALLAISCTFFLFMHTNKLNSRLKEMEVKLQPSEFSALGLTGNHISGHDAGKHDDINTLHGTYQYLKSTGQKVGYNVHDRRSSEEQLRTPTAHGHHHDHHSHHHHMHQQEKIDGHKHKASHDKQLAVPDNKHKEDEVHYEDDEDEVEENDDDLANDVGTTDSEGFNFKADLLNNTKYAEVDFVFFNRVPKVGSQSLMELMARLGKINGFTHARNKGSAHETIVMNKQRQNDLIADLLTRPKPHIYSQHIAYINFTRFHLPKPIYINLIRDPIDRIISWHYYIRAPWYYRDMQAKLGENAIPMPSEEFMNLDLDTCVRNHDPHCTFTQMQIKNPVGDHRRQTLFFCGMNQKLCMPFNSEAAMQKAKRTVETEYAVVGTWEDTNITLSVLEAYIPRYFRNAKVAYYLGKDRLSRVNRNNVTRIVSDETRLILRKNLTNEIEFYEFCKQRLYLQYAALSHGKRFGEDDYLLVPEQQNEYNEDY
CG5854
  MAPPIT interaction score: -0.136
Zip88E
  MAPPIT interaction score: 0.425
